# Test results from article PMC11062922 (Nature Chemical Biology, 2023).
# Like-named read-outs stand apart in the source and are kept apart here.
# What was measured:
# [1] = system: CLK2; design: species or system human, MV4-11 + K-562 + COLO205 + SK-N-BE2 + OVCAR-8; settings: read-out: apparent Kd, n = 1
# [2] = system: BMPR1B; design: species or system human, MV4-11 + K-562 + COLO205 + SK-N-BE2 + OVCAR-8; settings: read-out: apparent Kd, n = 1
# [3] = system: EGFR; design: species or system human, MV4-11 + K-562 + COLO205 + SK-N-BE2 + OVCAR-8; settings: read-out: apparent Kd, n = 1
# [4] = system: MET; design: species or system human, MV4-11 + K-562 + COLO205 + SK-N-BE2 + OVCAR-8; settings: read-out: apparent Kd, n = 1
# [5] = system: GSK3A; design: species or system human, MV4-11 + K-562 + COLO205 + SK-N-BE2 + OVCAR-8; settings: compound concentrations:0.3nM, 1nM, 3nM, 10nM, 30nM, 100nM, 300nM, by the legend:Standard error of the EC50 estimation as provided by the drc package.; for Kd: read-out: apparent Kd
# [6] = system: GSK3B; design: species or system human, MV4-11 + K-562 + COLO205 + SK-N-BE2 + OVCAR-8; settings: compound concentrations:0.3nM, 1nM, 3nM, 10nM, 30nM, 100nM, 300nM, by the legend:Standard error of the EC50 estimation as provided by the drc package.; for Kd: read-out: apparent Kd
# [7] = system: LATS1; design: species or system human, MV4-11 + K-562 + COLO205 + SK-N-BE2 + OVCAR-8; settings: compound concentrations:0.3nM, 1nM, 3nM, 10nM, 30nM, 100nM, 300nM, by the legend:Standard error of the EC50 estimation as provided by the drc package.; for Kd: read-out: apparent Kd
# [8] = system: PKN1; design: species or system human, MV4-11 + K-562 + COLO205 + SK-N-BE2 + OVCAR-8; settings: compound concentrations:0.3nM, 1nM, 3nM, 10nM, 30nM, 100nM, 300nM, by the legend:Standard error of the EC50 estimation as provided by the drc package.; for Kd: read-out: apparent Kd
# [9] = system: PRKX; design: species or system human, MV4-11 + K-562 + COLO205 + SK-N-BE2 + OVCAR-8; settings: compound concentrations:0.3nM, 1nM, 3nM, 10nM, 30nM, 100nM, 300nM, by the legend:Standard error of the EC50 estimation as provided by the drc package.; for Kd: read-out: apparent Kd
# [10] = system: ACOX1; design: species or system human, MV4-11 + K-562 + COLO205 + SK-N-BE2 + OVCAR-8; settings: read-out: apparent Kd; compound concentrations:100 nM and 1000 nM (sheet 'Samples'); n = 1
# [11] = system: PDXK; design: species or system human, MV4-11 + K-562 + COLO205 + SK-N-BE2 + OVCAR-8; settings: read-out: apparent Kd; compound concentrations: 100 nM and 1000 nM (sheet 'Samples'), CATDS: 3.03985195702474E-2; n = 1
# [12] = system: CK2alpha2; settings: Highest Assay Concentration (M): 9.9999999999999995E-7
# [13] = system: CAMK4; design: species or system human, MV4-11 + K-562 + COLO205 + SK-N-BE2 + OVCAR-8; settings: read-out: apparent Kd; compound concentrations: 100 nM and 1000 nM (sheet 'Samples'), CATDS: 7.8205742217562803E-3; n = 1
# [14] = system: ERN1; design: species or system human, MV4-11 + K-562 + COLO205 + SK-N-BE2 + OVCAR-8; settings: read-out: apparent Kd, compound concentrations: 100 nM and 1000 nM (sheet 'Samples'), n = 1
# [15] = system: SIK3; design: species or system human, MV4-11 + K-562 + COLO205 + SK-N-BE2 + OVCAR-8; settings: read-out: apparent Kd, compound concentrations: 100 nM and 1000 nM (sheet 'Samples'), n = 1
# [16] = system: CSNK1G3; design: species or system human, MV4-11 + K-562 + COLO205 + SK-N-BE2 + OVCAR-8; settings: read-out: apparent Kd; compound concentrations: 100 nM and 1000 nM (sheet 'Samples'), CATDS: 4.4654853896455996E-3; n = 1
# [17] = system: NQO1; design: species or system human, MV4-11 + K-562 + COLO205 + SK-N-BE2 + OVCAR-8; settings: read-out: apparent Kd; compound concentrations: 100 nM and 1000 nM (sheet 'Samples'), CATDS: 3.59016343581718E-3; n = 1
# [18] = system: PI4KA; design: species or system human, MV4-11 + K-562 + COLO205 + SK-N-BE2 + OVCAR-8; settings: read-out: apparent Kd; compound concentrations: 100 nM and 1000 nM (sheet 'Samples'), CATDS: 7.2985744477334297E-3; n = 1
# [19] = system: RPS6KA5; design: species or system human, MV4-11 + K-562 + COLO205 + SK-N-BE2 + OVCAR-8; settings: read-out: apparent Kd; compound concentrations: 100 nM and 1000 nM (sheet 'Samples'), CATDS: 4.7822949231481997E-3; n = 1
# [20] = compound concentrations:100 nM and 1000 nM (sheet 'Samples')
# [21] = 1000nM,R2:0.98891896520214295,slope:0.86644868747919301,EC50 Standard Error
# [22] = 1000nM,R2:0.97796062612419798,slope:0.95181625856524898,EC50 Standard Error
# [23] = 1000nM,R2:0.99282697672558795,slope:1.31312375653091,EC50 Standard Error
# [24] = 1000nM,R2:0.99748458534068796,slope:1.1297658372901001,EC50 Standard Error
# [25] = 1000nM,R2:0.99104054700331501,slope:1.8352310088782899,EC50 Standard Error
# [26] = 1000nM,R2:0.98330827393916598,slope:1.45562792091779,EC50 Standard Error
# [27] = 1000nM,R2:0.96555674920545798,slope:0.96794765422259599,EC50 Standard Error
# [28] = 1000nM,R2:0.97889671835051595,slope:1.6751561590983699,EC50 Standard Error
# [29] = 1000nM,R2:0.97867991540409105,slope:0.79419686113227705,EC50 Standard Error
# [30] = 1000nM,R2:0.94127289372754697,slope:1.4629649923763099,EC50 Standard Error
# 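Wherever EC50 is given: competition pulldown with Kinobeads ε in cell lysates, inhibitor preincubated 45 min at 4 °C, bound kinases quantified by LC–MS/MS against DMSO control.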
# 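Wherever Kd is given: competition pulldown with Kinobeads ε in cell lysates, inhibitor preincubated 45 min at 4 °C, bound kinases quantified by LC–MS/MS against DMSO control.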
smiles,measurement,setting,value
Clc1cc(Cl)cc(Nc2ccnc(Nc3cc(Cl)cc(Cl)c3)n2)c1 [GSK175726A],potency estimated from few doses,"[1]; compound concentrations: 100 nM and 1000 nM (sheet 'Samples'), CATDS: 1.2027926669680101E-2",432 nM
CNC(=O)c1ccccc1Nc1nc(Nc2ccc(N3CCOCC3)cc2)ncc1Cl.Cl [GSK1576028A],potency estimated from few doses,[2]; [20],429 nM
same,potency estimated from few doses,[3]; [20],580 nM
same,potency estimated from few doses,[4]; [20],68.1 nM
CCn1c(-c2nonc2N)nc2c(C#CC(C)(C)O)nc(OCCN)cc21.CCn1c(-c2nonc2N)nc2c(C#CC(C)(C)O)nc(OCCN)cc21.Cl.Cl [GSK902056A],EC50,[5]; [21],173 nM
same,Kd,[5]; [21],164 nM
same,EC50,[6]; [22],296 nM
same,Kd,[6]; [22],288 nM
same,EC50,[7]; [23],87.4 nM
same,Kd,[7]; [23],87.4 nM
same,EC50,[8]; [24],92.3 nM
same,Kd,[8]; [24],92.3 nM
same,EC50,[9]; [25],127 nM
same,Kd,[9]; [25],127 nM
Cc1cccc(Nc2nc(N[C@H]3CCCC[C@H]3N)ncc2C(N)=O)c1.Cl [GSK986310C],potency estimated from few doses,[10],1340 nM
CCn1c(-c2nonc2N)nc2c(C#CC(C)(C)O)nc(OCCNC)cc21.Cl [GSK949675A],EC50,[5]; [26],167 nM
same,Kd,[5]; [26],104 nM
same,EC50,[6]; [27],322 nM
same,Kd,[6]; [27],171 nM
same,EC50,[7]; [28],238 nM
same,Kd,[7]; [28],238 nM
same,EC50,[8]; [29],4240 nM
same,Kd,[8]; [29],4230 nM
same,EC50,[9]; [30],221 nM
same,Kd,[9]; [30],221 nM
CN(c1ccc(NC(=O)N2CCN(CCCN3CCOCC3)CC2)cc1)c1ccnc(Nc2ccc(CS(C)(=O)=O)cc2)n1.Cl [GW830899A],potency estimated from few doses,"[3]; compound concentrations: 100 nM and 1000 nM (sheet 'Samples'), CATDS: 1.7872150639672801E-2",2150 nM
same,potency estimated from few doses,[11],617 nM
O=C1NC(=O)/C(=C/c2ccc3ncccc3c2)S1 [RO4603632-000],IC50,[12],3.72e-07 M
CONC1=NC(=O)/C(=C/c2ccc3ncccc3c2)S1 [RO4613269-000],IC50,[12],6.53e-08 M
O=C1N=C(Nc2ccccc2)S/C1=C\c1ccc2ncccc2c1 [RO4493940-000],IC50,[12],5.11e-08 M
COc1cc(Nc2ncc3c(C)nc(-c4cc5ccccc5[nH]4)n3n2)cc(OC)c1OC [GW869516X],IC50,[12],3.37e-08 M
Cl.Cl.NCC(C(=O)Nc1cc(Br)c(-c2ccnc3[nH]ccc23)s1)c1ccccc1.NCC(C(=O)Nc1cc(Br)c(-c2ccnc3[nH]ccc23)s1)c1ccccc1 (centres unmarked) [GSK1269851A],potency estimated from few doses,[1]; [20],730 nM
CCOC(=O)N1CCC(n2cnc(-c3ccc(F)cc3)c2-c2ccnc(N)n2)CC1 [SB-219952],potency estimated from few doses,[13],1850 nM
same,potency estimated from few doses,[14]; CATDS: 7.4915709296516997E-3,2200 nM
COc1ccc(Nc2ncc(C#N)c(Nc3ccccc3C(N)=O)n2)cc1N1CCN(C)CC1.Cl [GSK1558669A],potency estimated from few doses,[14]; CATDS: 5.84806980625629E-3,2140 nM
same,potency estimated from few doses,"[4]; compound concentrations: 100 nM and 1000 nM (sheet 'Samples'), CATDS: 6.0762727664259702E-3",1600 nM
same,potency estimated from few doses,[15]; CATDS: 6.59336570259887E-3,968 nM
O=C1N=C(NCCc2ccc(Cl)cc2)S/C1=C\c1ccc2ncccc2c1 [RO4498479-000],potency estimated from few doses,"[3]; compound concentrations: 100 nM and 1000 nM (sheet 'Samples'), CATDS: 6.9080879323699202E-3",1730 nM
Cn1ncc2c(N)ncnc21 [SKF-18267],potency estimated from few doses,"[2]; compound concentrations: 100 nM and 1000 nM (sheet 'Samples'), CATDS: 8.9058122855820206E-3",311 nM
same,potency estimated from few doses,[16],1030 nM
same,potency estimated from few doses,"[3]; compound concentrations: 100 nM and 1000 nM (sheet 'Samples'), CATDS: 3.5324220214717501E-3",1890 nM
same,potency estimated from few doses,[14]; CATDS: 4.2148373609633104E-3,1180 nM
same,potency estimated from few doses,"[4]; compound concentrations: 100 nM and 1000 nM (sheet 'Samples'), CATDS: 4.2018834707484203E-3",1190 nM
same,potency estimated from few doses,[17],1800 nM
same,potency estimated from few doses,[18],420 nM
same,potency estimated from few doses,[19],891 nM
same,potency estimated from few doses,[15]; CATDS: 3.59529212961178E-3,1790 nM
